Inconclusive results are not listed. A call without a number means that no potency is given here. Calls of active or inactive are those of the source. Calls follow the shape of the dose curve; as a rule, active = well fitted inhibition curve with a large enough effect; inconclusive = small, poorly fitted or top-dose-only effect; inactive = no such curve, though single readings can be large or run the other way.
Biological target: N-terminal Xaa-Pro-Lys N-methyltransferase 1 (Homo sapiens) (UniProt Q9BV86)
Sequence (Q9BV86 whole entry, looked up): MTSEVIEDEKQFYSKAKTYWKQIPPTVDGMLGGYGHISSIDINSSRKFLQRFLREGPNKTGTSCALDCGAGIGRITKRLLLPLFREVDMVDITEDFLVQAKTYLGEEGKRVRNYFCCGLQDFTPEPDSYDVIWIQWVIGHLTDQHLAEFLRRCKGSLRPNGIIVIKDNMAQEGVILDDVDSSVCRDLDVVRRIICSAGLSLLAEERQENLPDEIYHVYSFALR
Test: qHTS Assay for Inhibitors of N-terminal methyltransferase 1 (NTMT1): ThioGlo3 Assay Confirmatory Screen, Round 1.
Excerpt: Assay Submitter (PI): Rong Huang Ph.D, Purdue University, West Lafayette, IN 47907 The N-terminal methytransferase 1 is the first methyltransferase that methylates protein alpha-N-amines and plays an important role in regulating cell mitosis, chromatin interactions and DNA repair. It is observed to be over-expressed in various cancer patient tissues like malignant melanoma and colorectal cancer tissues. Knockdown of NTMT1 in cancer cells causes cell mitotic defects and enhances sensitivity to DNA damaging chemotherapeutics. […] These critical cellular processes in which NTMT1 is implicated, coupled with emerging links to cellular dysfunction, strengthen the inference that NTMT1 is a compelling novel anticancer target. Progress have been made in understanding the molecular properties of NTMT1 and the biological consequences of protein alpha-N-terminal methylation, but there are no specific small molecule probes available for NTMT1 to fully characterize its MTase activity. To address this unmet need, a panel of assay is created and established to enable quantitative high-throughput screening (qHTS) for novel, potent, and selective small molecule NTMT1 inhibitors. Two orthogonal qHTS that use different reagents (ThioGlo vs. MTaseGlo) are developed for primary robotic screening against the NCATS chemical library of more than 400,000 small molecules. Identified inhibitors are reacquired, validated, and further characterized. […] Early Translation Branch (ETB) National Center for Advancing Translational Sciences (NCATS) National Institute of Health (NIH)
Materials: NTMT1 enzyme, substrate SPKRIA, control peptide RCC1-6 is provided by the Huang laboratory. ThioGlo3 Assay: In brief, 125nM NTMT1 enzyme was dispensed into a 1536-well assay plate with Aurora Discovery BioRAPTR Flying Reagent Dispenser (FRD, Beckton-Dickenson). Compounds (at various concentration) or 1uM RCC1-6 (SPKRIA) control were transferred to the assay plate using the Kalypsys 1536-pintool apparatus. After 1 min of room temperature incubation, 1uL of substrate (100uM SAM, 10uM SAHH, 15uM ThioGlo3) was added to the wells bringing the final assay volume to 4uL. Initial (background) fluorescence readout (EX: 340nm, EM: 450nm) was then detected using the PerkinElmer ViewLux microplate imager and a final fluorescence readout was taken after 30 min of room temperature incubation. The data was normalized to the background fluorescence.
Also: nearly all actives have a fitted effect of over 80% in size.
Potency is read from the fitted curve at half-maximal effect.

| SMILES | Potency |
| --- | --- |
| CCN(CC)c1ncnc2c1ncn2[C@@H]1O[C@H](COP(=O)(O)OP(=O)(O)C(Br)(Br)P(=O)(O)O)[C@@H](O)[C@H]1O | inactive |
| Nc1ncnc2c1ncn2[C@@H]1O[C@@H]2CO[P@](=O)(S)O[C@H]2[C@H]1O | inactive |
| CCNC(=O)[C@H]1O[C@@H](n2cnc3c(N)ncnc32)[C@H](O)C1O (stereo partly drawn) | inactive |
| Nc1ncnc2c1nc(Sc1ccc(Cl)cc1)n2[C@@H]1O[C@@H]2COP(O)(=S)O[C@H]2[C@H]1O (stereo partly drawn) | inactive |
| COc1cc2nc(N3CCCN(C)CC3)nc(N(C)C3CCN(C)CC3)c2cc1OC | 24.1 µM (active) |
| Nc1ncnc2c1ncn2[C@@H]1O[C@H](COP(=O)(O)OP(=O)(O)OP(=O)(O)O)[C@H]2OC3(O[C@H]21)C([N+](=O)[O-])=CC(=[N+]([O-])[O-])C=C3[N+](=O)[O-] (stereo partly drawn) | inactive |
| Nc1ncnc2c1ncn2[C@@H]1O[C@H](COP(=O)(O)CP(=O)(O)O)[C@@H](O)[C@H]1O | inactive |
| Nc1ncnc2c1ncn2[C@@H]1O[C@@H]2COP(O)(=S)O[C@H]2[C@H]1O (stereo partly drawn) | inactive |

From PubChem BioAssay AID1347142 (National Center for Advancing Translational Sciences (NCATS), 2019)
